High-throughput results (PubChem BioAssay)
Only a selection was taken, and hits are over-represented in it overall.
HIV RNase H inh – blocks HIV-1 RNase H cleavage of RNA/DNA duplex. AID 565. inhibition, % at 10 µM. hit rate 1.9% among 65,000. RT-RNase H RNA/DNA duplex cleavage, fluorescence; in the data active = inhibition above about 50%
RmlCD inh mix – inhibitors of RmlC and RmlD coupled enzymes | RmlC/RmlD coupled enzyme inhibition, 384-well mixture HTS | inhibition, % at 5.5 µM | hit rate 0.39% among 110,000 | AID 1532; in the data active = inhibition above about 30%, passing the limit was not always enough; inconclusive = no clear call, values can overlap the other calls
An asterisk follows results filed as active; i = inactive; ? = inconclusive; . = no result given; + = active, no number.

SMILES	HIV RNase H inh	RmlCD inh mix
Oc1cccc(/C=N/c2c(-c3ccco3)nc3ccccn23)c1	-24	?
CCOC(=O)c1sc2nc(SCC(=O)NCc3ccco3)n(Cc3ccccc3)c(=O)c2c1C	66*	.
CCNc1nc(N)nc(Oc2ccc(OCCOc3ccc(Cl)cc3Cl)nn2)n1	-21	70
CCCOc1ccccc1N/C(=N/c1nc(C)cc(C)n1)NC(=O)Nc1ccc(Cl)cc1	.	-15
O=C(CCSCc1ccccc1Cl)N1CCN(c2cccc(Cl)c2)CC1	.	-6
CCOC(=O)C1=C(C)N(CCCC(=O)O)C(=O)NC1c1ccccc1Cl (stereo unspecified)	.	2
CCC1CCCCN1C(=O)N[C@@H](Cc1ccccc1)C(=O)O (stereo partly specified)	-14	6
CCOC(=O)c1[nH]c2ccc(OC)cc2c1NC(=O)C(C)N1CCC2(CC1)OCCO2 (stereo unspecified)	3	27
CCCS(=O)(=O)c1nnnn1-c1cccc(OC)c1	55*	-2
Clc1cccc(-c2nnc3sc(-c4ccc5c(c4)OCO5)nn23)c1	75*	.
O=C(Nc1ccccc1NC(=O)NC1CCCCC1)NC1CCCCC1	69*	11
Cc1cccc(CN2[C@@H](CC(C)C)COCCS2(=O)=O)c1	.	-9
COC(=O)C1=C(COc2ccccc2)NC(=O)NC1c1ccc2ccccc2c1 (stereo unspecified)	.	15
O=C(c1cc(-c2cccs2)on1)N1CCN(c2ccccc2)CC1	57*	.
CCCc1cc(C(=O)Nc2sc(C)c(CC)c2C#N)no1	53*	.
COc1ccc(N2CCN(Cc3cc(=O)oc4c3ccc3ccccc34)CC2)cc1	54*	.
CC(C)OCCCNC(=O)CCSc1ccc(Cl)cc1	.	21
CCOc1ccc(C(=O)Nc2ccccc2N2CCCC2)cc1	.	-16
C=CC(=C)CC(NC)c1ccccc1 (stereo unspecified)	51*	-16
O=S(=O)(Cc1ccccc1)N1CCN(Cc2ccc3c(c2)OCO3)CC1	-22	-7
O=c1ccccn1Cc1c(F)cccc1Cl	.	i
O=C(Nc1nnc(-c2ccccc2)o1)c1nc2ccccc2s1	66*	29
O=C(c1ccc(Cl)c(S(=O)(=O)NCc2ccccc2)c1)N1CCN(c2ccccn2)CC1	.	-15
O=C(COC(=O)CCc1ccccc1)Nc1ncc(Cl)cc1Cl	.	3
COc1cc(OC)nc(Oc2ccccc2C(=O)Oc2cccc(C)c2)n1	.	6
SMILES	HIV RNase H inh	RmlCD inh mix
N#Cc1cccc(NC(=O)NCCc2c[nH]c3ccccc23)c1	-37	.
CCC1Oc2ccc(C)cc2N(CC(=O)N(Cc2cccnc2)Cc2ccc(C)o2)C1=O (stereo unspecified)	50*	19
COc1ccc(-c2nc3cc(NC(=O)Cc4ccc(OC)c(OC)c4)ccc3o2)cc1	2	177
N#CC1=C2SCN(c3ccccc3)CN2C(=O)CC1c1cccs1 (stereo unspecified)	-5	1
Cc1cccn2c(=O)c3cc(C#N)c(=NC(=O)c4ccncc4)n(Cc4ccco4)c3nc12	-3	.
Cc1cc(C)n2nc(C(=O)NCc3ccccc3)cc2n1	88*	-9
CCCC[C@H]1C2=C3[C@@H](CC(C(=O)OC)=C[C@@H](C(=O)OC)[C@H]3C(C)(C)C2=O)n2c(=O)n(-c3ccccc3)c(=O)n21	.	9
CCOC(=O)C1=C(O)/C(=C\c2ccc(CNC(=O)C(=O)Nc3ccccc3)o2)N=C1C	.	-7
CC(=O)Nc1nnc(S(N)(=O)=O)s1	-7	-16
COc1ccc2nc(SCC(=O)Nc3c(C)cccc3C)[nH]c2c1	.	5
C=C(C)C(=O)Nc1cccc(C2=NOC3(C2)C[C@@H](C(N)=O)N(C(=O)CC(c2ccccc2)c2ccccc2)C3)c1 (stereo partly specified)	.	2
NC(=O)c1c(-c2cccs2)csc1N	80*	3
COCCCn1c(N)c(C(=O)OC(C)COC)c2nc3ccccc3nc21 (stereo unspecified)	3	46*
O=C(NCc1ccccc1)C1=C[C@@H](c2coc3ccccc3c2=O)C[C@@H](OCc2ccc(CO)cc2)O1	.	-10
COc1ccc(CN(CCN2CCOCC2)C(=O)c2c(F)cccc2F)cc1OC	62*	-5
Cc1oc(/N=C/c2ccccc2O)c(C#N)c1C	0	3
CC(C)Oc1ccc2c3c(c(=O)oc2c1)CCC3	-30	1
COC(=O)c1cc2c(=O)n3ccccc3nc2n(Cc2cccnc2)c1=N	-8	14
O=C(Nc1ccc2oc(-c3cccc4ccccc34)nc2c1)c1ncn[nH]1	.	-13
CCc1cccc(CC)c1NC(=O)C1CC(=O)N(c2ccc3c(c2)OCCO3)C1 (stereo unspecified)	.	14
O=c1cc(CSc2nnc(-c3cccs3)n2Cc2ccccc2)nc2sc3ccccc3n12	51*	-10
CCN(CC)CCn1c2ccccc2c2cnc(N)c(C#N)c21	.	17
CCOC(=O)c1c(NC(=O)OC)sc(C(=O)N(C)C)c1C	52*	-15
CC1CCc2c(sc(N)c2C(N)=O)C1 (stereo unspecified)	65*	-43
CCC(c1nnc(SCC(=O)NCCc2ccc(Cl)cc2Cl)o1)N(C)C (stereo unspecified)	51*	9
SMILES	HIV RNase H inh	RmlCD inh mix
COc1ccc(-n2c(-c3ccco3)n[nH]c2=S)cc1	57*	13
N#Cc1ccc(C23CC4(C2)[C@H](CN(Cc2ccc(C(F)(F)F)cc2)[C@@H]4c2ccccc2)C3c2ccc(Cl)nc2)cc1 (stereo partly specified)	.	-32
COc1ccccc1NC(=O)c1sc2ncn(Cc3cccc(C)c3)c(=O)c2c1C	.	66*
CCC(=O)Nc1nnc(SCC(=O)c2ccc3c(c2)Cc2ccccc2-3)s1	.	-7
O=C(CSc1nnnn1C1CCCCC1)NCc1ccccc1	.	5
CCC(=O)Oc1ccc2c(C)c(Cl)c(=O)oc2c1	-6	+
COc1ccc(C2C(C(=O)OCC3CCCO3)=C(C)NC3=C2C(=O)CC(c2ccco2)C3)cc1O (stereo unspecified)	.	-10
CC(=O)Nc1ccc(OC(F)(F)C(F)C(F)(F)F)c(NC(C)=O)c1 (stereo unspecified)	-7	6
C=CC[C@]12CC=CC(=O)[C@@]1(O)O[C@H](c1ccc(OC)c(OC)c1)[C@H]2C	.	-10
CCCCn1c(SCC(=O)Nc2cccc(OC)c2)nc2ccc(N3CCOCC3)cc2c1=O	51*	0
CCOC(=O)N1CCN(c2c(F)cc3[nH]c(=S)[nH]c3c2Br)CC1	48	7
Cn1c(C(=O)N2CCN(c3ccccn3)CC2)cc2c(=O)n(C)c3ccccc3c21	-3	.
O=C(O)C(O)c1ccccc1 (stereo unspecified)	.	-34
Clc1ccc2nc3ccccn3c2c1	-26	39*
Cc1cc(C)c2c(n1)nn1c(NCCN3CCOCC3)cc(C)nc21	-12	58*
N#C/C(=C\c1cccc(Cl)c1)c1n[nH]c(Cn2cncn2)n1	.	15
CCOC(=O)C1=C(CCc2ccccc2)NC(=O)NC1c1ccc(C#N)cc1 (stereo unspecified)	.	6
COc1ccc(-n2nnnc2Sc2ccc(S(=O)(=O)N3CCOCC3)cn2)cc1	86*	2
CCOC(=O)c1nn(-c2ccc(OC)cc2)c(=O)c2c(N)scc12	75*	10
CCOC(=O)c1cnn(-c2nc(-c3cccc(F)c3)cs2)c1C(F)(F)F	.	-2
Cc1ccc(C)c(Cn2c(=O)n(CCCC(=O)NCc3ccco3)c(=O)c3ccccc32)c1	-2	.
O=C(O)CCc1ccc(-c2cccs2)n1NC(=O)c1ccc(O)cc1	51*	-44
Cc1cc(NC(=O)CSc2nnc(-c3c[nH]c4ccccc34)n2C)no1	.	8
CCOC(=O)N1CCN(C(=O)Cc2ccsc2)CC1	-12	-11
Nn1c(SC/C=C/c2ccccc2)nnc1-c1ccncc1	52*	.
CC1=CCC[C@@H]2[C@@](C)(CC/C(C)=C/C(=O)O)[C@H](C)CC[C@@]12C	.	-12
